Eleven compounds from ChEMBL document CHEMBL3988442, “University of Dundee, Small-Polar-MMV Screening Library” (2021) can be followed below.

What all share (design): scale not given: direction of the effect not stated beside the values
In assay [1] the target is Protein translocase subunit SecA (Escherichia coli (strain K12)) (UniProt P10408). The assay can be described thus: Assay to Identify E. coli SecA ATPase Inhibitors. The assay is classed as functional. The following applies: 30 µM.
The target of assay [2] is T1, Ubiquitin-activating enzyme e1, putative (Leishmania donovani (strain BPK282A1)) (UniProt E9BSI1).
T1 sequence (whole entry): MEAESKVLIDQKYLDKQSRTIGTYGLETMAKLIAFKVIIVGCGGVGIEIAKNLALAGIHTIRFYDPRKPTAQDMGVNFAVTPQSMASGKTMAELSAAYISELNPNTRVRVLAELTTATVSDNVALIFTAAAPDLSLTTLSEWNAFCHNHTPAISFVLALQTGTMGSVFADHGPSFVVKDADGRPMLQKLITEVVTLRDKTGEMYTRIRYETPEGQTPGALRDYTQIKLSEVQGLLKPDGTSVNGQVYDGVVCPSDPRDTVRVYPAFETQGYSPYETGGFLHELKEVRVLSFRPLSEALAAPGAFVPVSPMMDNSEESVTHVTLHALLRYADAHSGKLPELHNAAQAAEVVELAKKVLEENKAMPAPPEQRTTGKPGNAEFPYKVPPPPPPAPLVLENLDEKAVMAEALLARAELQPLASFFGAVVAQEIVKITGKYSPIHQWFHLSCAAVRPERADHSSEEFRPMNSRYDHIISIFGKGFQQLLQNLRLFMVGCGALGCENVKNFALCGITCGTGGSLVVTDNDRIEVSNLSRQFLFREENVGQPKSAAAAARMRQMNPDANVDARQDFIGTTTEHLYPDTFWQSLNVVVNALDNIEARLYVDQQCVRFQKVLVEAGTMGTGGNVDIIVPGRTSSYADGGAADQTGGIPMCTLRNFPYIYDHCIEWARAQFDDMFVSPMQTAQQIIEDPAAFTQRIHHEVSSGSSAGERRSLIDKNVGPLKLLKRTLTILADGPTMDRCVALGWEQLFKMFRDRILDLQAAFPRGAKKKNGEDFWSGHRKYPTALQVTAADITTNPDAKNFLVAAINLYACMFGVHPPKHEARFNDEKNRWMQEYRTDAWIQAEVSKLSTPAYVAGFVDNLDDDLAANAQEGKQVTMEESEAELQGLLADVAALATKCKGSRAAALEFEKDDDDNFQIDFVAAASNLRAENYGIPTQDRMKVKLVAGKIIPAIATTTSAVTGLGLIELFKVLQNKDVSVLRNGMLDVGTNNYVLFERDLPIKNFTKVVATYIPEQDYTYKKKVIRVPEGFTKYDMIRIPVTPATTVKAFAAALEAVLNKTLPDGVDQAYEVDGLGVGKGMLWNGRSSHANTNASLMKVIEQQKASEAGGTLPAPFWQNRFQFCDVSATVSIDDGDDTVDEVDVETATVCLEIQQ
The assay can be described thus: Leishmania donovani Ubiquitin Activating Enzyme (LdE1). The class given is functional. The following applies: 30 µM.

Assay [3] concerns the target AMP-activated protein kinase, AMPK (Homo sapiens) (UniProt P54646+O43741+P54619+Q9UGJ0+Q9Y478+Q13131+Q9UGI9). In words: AMP-dependent Kinase enzyme assay. An in vitro enzyme assay that detects ADP turnover that is directly proportional to AMPK activity. This uses naive AMPK that is activated during the assay with MK-8722. The assay is classed as functional. To be noted: 30 µM.

The target of assay [4] is Sialic acid-binding Ig-like lectin 9 (Homo sapiens) (UniProt Q9Y336). In words: Hs-Siglec9 ALPHAscreen SOP 20170721. The following applies: 10 µM. (In general: Bead proximity is the source of the signal in Alpha formats.)
Chain of Sialic acid-binding Ig-like lectin 9 (Homo sapiens) (Q9Y336 whole entry): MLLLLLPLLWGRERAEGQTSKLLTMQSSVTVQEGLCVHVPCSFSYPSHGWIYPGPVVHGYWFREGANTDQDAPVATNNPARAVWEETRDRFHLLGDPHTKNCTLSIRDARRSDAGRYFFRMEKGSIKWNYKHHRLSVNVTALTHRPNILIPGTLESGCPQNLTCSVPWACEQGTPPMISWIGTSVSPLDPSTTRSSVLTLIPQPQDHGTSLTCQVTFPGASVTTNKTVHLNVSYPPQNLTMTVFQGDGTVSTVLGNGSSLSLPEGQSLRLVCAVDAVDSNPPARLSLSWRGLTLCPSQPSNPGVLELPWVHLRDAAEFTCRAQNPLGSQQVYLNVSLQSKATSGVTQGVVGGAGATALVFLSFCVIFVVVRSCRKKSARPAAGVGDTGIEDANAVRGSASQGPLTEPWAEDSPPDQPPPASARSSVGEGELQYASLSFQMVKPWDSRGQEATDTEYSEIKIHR
The test system of assay [5] is Trypanosoma cruzi. In words: Trypanosoma cruzi phosphomannomutase and mannose-1-phosphate guanylyltransferase assay. The assay is classed as functional. To be noted: 10 µM.
The target in assay [6] is T2, Arginase-2, mitochondrial (Homo sapiens) (UniProt P78540).
T2 sequence (whole entry): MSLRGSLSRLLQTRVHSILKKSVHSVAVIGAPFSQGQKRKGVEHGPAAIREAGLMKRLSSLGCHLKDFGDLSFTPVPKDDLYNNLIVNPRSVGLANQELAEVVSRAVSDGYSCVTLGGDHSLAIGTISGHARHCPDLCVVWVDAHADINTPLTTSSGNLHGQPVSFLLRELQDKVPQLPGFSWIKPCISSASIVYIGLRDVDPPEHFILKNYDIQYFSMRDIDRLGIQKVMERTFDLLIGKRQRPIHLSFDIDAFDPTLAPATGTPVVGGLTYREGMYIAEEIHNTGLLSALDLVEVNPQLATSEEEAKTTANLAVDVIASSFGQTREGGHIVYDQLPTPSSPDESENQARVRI
The assay can be described thus: in vitro enzyme assay to detect the production of urea directly proportional to the activity of Arginase II. Also: in the data most compounds retested in dose-response had high values. The assay is classed as functional. The following applies: 33.3 µM.

For assay [7], the target named is T3, Proteasome subunit beta (Trypanosoma cruzi) (UniProt O96673).
T3 sequence (whole entry): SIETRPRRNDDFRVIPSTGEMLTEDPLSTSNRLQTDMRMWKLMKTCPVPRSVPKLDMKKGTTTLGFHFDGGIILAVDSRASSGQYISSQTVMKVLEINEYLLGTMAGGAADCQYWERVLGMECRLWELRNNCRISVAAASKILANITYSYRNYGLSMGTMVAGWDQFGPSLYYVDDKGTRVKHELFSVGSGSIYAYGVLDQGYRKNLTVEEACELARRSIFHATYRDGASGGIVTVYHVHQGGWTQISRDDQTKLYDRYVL
The assay can be described thus: Trypanosoma cruzi proteasome chymotrypsin-like activity (TcProtChymo) assay. Also: in the data most compounds retested in dose-response had high values. The class given is functional. To be noted: 9.37 µM.

The species named for assay [8] is Homo sapiens. The assay can be described thus: To identify inhibition of the IFN signalling (Jak-Stat) pathway via expression of an eGFP reporter gene under the control of an IFN-stimulated response element (ISRE) containing MxA promoter. The assay is classed as functional. To be noted: 30 µM. (In a reporter assay the amount or activity of a reporter protein is the signal.)

Assay [9] deals with T4, Tyrosyl-tRNA synthetase, putative (Trypanosoma cruzi (strain CL Brener)) (UniProt Q4DSP6).
T4 sequence (whole entry): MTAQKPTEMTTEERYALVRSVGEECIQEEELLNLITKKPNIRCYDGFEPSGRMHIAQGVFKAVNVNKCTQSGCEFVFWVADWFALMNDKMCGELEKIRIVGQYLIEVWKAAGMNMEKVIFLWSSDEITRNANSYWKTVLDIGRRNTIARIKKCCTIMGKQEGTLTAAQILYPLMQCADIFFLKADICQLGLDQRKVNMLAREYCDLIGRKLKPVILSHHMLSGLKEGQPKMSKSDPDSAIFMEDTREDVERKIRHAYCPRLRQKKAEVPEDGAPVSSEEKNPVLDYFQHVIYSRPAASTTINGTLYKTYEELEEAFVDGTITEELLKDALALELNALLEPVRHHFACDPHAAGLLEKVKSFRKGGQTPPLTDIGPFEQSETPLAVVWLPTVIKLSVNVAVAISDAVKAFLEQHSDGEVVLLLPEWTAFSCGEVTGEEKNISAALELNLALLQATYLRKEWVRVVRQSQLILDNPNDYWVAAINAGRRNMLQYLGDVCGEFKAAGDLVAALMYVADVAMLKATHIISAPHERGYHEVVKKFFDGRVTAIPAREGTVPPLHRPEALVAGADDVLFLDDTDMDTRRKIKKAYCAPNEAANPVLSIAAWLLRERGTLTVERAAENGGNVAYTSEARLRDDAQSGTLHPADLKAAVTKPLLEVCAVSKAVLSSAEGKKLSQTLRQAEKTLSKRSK
In words: Trypanosoma cruzi tyrosyl tRNA synthetase (TcYRS) _High Tyrosine SOP. Also: in the data most compounds retested in dose-response had high values. The following applies: 30 µM. The assay is classed as functional.

Assay [10] deals with T4, Tyrosyl-tRNA synthetase, putative (Trypanosoma cruzi (strain CL Brener)). The assay can be described thus: Trypanosoma cruzi tyrosyl tRNA synthetase (TcYRS) SOP. The class given is functional. To be noted: 30 µM.
Assay [11] addresses Chromo domain-containing protein 1 (Saccharomyces cerevisiae (strain ATCC 204508 / S288c) (Baker's yeast)) (UniProt P32657). In words: ScCHD-1 Enzyme Inhibition Assay. Also: in the data most compounds retested in dose-response had high values. The class given is functional. The following applies: 30 µM.

For some of these results: Entries with a potency or affinity are not part of this list.

Chain of Chromo domain-containing protein 1 (Saccharomyces cerevisiae (strain ATCC 204508 / S288c) (Baker's yeast)) (P32657 whole entry, the tested form may be a part): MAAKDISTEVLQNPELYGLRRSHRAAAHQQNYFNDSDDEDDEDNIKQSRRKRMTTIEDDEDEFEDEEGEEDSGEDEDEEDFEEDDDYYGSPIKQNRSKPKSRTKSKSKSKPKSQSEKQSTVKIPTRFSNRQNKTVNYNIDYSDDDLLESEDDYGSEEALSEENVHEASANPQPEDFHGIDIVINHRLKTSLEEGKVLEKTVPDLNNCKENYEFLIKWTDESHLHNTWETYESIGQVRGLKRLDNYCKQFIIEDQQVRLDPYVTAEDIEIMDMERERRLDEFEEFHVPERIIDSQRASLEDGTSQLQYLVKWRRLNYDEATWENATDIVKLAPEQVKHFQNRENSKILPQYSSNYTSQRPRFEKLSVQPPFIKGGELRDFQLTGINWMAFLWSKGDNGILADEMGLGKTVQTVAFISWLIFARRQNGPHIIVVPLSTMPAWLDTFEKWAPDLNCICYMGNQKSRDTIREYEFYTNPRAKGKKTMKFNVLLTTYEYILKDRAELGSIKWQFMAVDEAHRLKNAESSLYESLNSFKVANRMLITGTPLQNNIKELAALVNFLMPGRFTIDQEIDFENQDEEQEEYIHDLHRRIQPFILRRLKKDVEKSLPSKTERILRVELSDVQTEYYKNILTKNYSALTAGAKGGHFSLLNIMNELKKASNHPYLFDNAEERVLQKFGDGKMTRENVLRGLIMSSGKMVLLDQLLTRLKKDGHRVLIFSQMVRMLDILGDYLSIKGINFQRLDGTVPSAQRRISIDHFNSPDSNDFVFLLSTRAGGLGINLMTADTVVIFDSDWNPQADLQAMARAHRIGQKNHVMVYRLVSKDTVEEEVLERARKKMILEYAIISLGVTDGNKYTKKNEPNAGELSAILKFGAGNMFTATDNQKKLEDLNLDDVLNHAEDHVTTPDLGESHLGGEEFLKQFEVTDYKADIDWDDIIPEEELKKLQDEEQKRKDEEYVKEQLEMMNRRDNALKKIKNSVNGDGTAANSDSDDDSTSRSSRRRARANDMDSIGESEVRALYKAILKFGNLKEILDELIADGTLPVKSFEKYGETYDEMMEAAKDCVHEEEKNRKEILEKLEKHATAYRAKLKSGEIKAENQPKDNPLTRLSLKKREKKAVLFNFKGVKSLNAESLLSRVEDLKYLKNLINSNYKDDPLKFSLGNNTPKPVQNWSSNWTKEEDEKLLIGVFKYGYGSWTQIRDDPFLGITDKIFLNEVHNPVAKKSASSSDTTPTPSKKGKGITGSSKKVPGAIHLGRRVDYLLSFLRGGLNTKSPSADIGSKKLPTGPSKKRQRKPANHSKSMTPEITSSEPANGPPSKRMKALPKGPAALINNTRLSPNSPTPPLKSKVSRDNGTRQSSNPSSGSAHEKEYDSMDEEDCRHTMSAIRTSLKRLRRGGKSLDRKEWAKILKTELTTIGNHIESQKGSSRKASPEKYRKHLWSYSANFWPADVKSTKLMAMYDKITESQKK
Chain of Protein translocase subunit SecA (Escherichia coli (strain K12)) (P10408 whole entry): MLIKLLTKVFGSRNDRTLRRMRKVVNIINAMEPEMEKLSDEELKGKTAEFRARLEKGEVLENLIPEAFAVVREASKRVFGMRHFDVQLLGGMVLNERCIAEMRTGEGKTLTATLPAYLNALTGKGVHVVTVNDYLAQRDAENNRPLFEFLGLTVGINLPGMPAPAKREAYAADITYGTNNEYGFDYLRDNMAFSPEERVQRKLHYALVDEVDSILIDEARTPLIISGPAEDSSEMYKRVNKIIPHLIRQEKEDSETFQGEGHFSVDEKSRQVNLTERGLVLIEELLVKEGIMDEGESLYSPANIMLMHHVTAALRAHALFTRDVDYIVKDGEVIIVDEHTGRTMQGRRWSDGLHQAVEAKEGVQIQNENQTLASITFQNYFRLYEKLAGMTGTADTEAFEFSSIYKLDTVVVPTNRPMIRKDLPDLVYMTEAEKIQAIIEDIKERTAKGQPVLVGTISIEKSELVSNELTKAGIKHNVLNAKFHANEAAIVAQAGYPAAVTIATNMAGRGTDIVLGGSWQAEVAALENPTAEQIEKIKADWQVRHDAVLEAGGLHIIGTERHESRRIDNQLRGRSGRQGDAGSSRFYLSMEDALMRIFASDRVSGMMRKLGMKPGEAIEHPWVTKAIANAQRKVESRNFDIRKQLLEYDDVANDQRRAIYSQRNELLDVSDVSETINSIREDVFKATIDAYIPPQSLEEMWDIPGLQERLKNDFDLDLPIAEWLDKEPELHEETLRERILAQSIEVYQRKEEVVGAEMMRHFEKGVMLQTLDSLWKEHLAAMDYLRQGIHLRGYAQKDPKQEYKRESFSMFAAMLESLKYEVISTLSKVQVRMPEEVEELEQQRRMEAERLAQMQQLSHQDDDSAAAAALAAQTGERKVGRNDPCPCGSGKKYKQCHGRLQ

Consider `Cc1nnc(N2C[C@@H](OCCCn3cccn3)[C@H]3OCCC[C@H]32)s1`, for which the Percent Effect is -0.829% in assay [1]; 5.48% in assay [2]; -5.05% in assay [3]; 10.8% in assay [4]; 1.79% in assay [5]; -5.19% in assay [6]. Further, the Percent Effect in assay [7] was 24.9%; in assay [8], -5.83%; in assay [9], 7.29%; in assay [10], 16.1%; in [11], -7.05%.
For the compound `c1cnn(CC2CN(Cc3nc(-c4ccsc4)no3)CCO2)c1` (stereo unspecified), the Percent Effect was -2.55% in assay [1]; 10.5% in assay [2]; -2.23% in assay [3]; 16.5% in [4]; -1.13% in [5]; 0.766% in assay [6]. Moreover, the Percent Effect in assay [7] was -2.34%; in assay [8] it was 6.35%; in [9] it was 1.47%; in [10], 9.76%; in assay [11], 0.902%.
On to `CN(CCN1CCOCC1)C(=O)CCc1cccc(Cl)c1`, for which the Percent Effect in assay [1] is -0.257%; in assay [2], 13.2%; in assay [3], -2.72%; in [4], -7.75%; in assay [5], -4.58%; in [6], -9.47%. Further, the Percent Effect is 12.2% in [7]; 17.3% in [8]; 1.06% in [9]; 7.79% in assay [10]; -4.62% in [11].
Consider `CN1CCc2c(C#N)c(NCc3ccco3)n3cnnc3c2C1`, for which the Percent Effect in [1] is -7.61%; in [2] it was 15.8%; in [3], 0.706%; in assay [4] it was 6.25%; in assay [5], 1.07%; in [6], 0%. Moreover, the Percent Effect in assay [7] was 14.5%; in assay [8], -6.85%; in assay [9] it was 4.25%; in assay [10], 15.6%; in [11], -17.9%.
On to `Cc1c(Br)cccc1C(=O)NC(C)CN1CCCC1=O` (stereo unspecified), for which the Percent Effect in [1] is -3.78%; in assay [2] it was 2.74%; in [3], -2.6%; in assay [4], -6.12%; in assay [5], -2.35%; in assay [6], 0.909%. In addition, the Percent Effect was 7.1% in [7]; 10% in assay [8]; 1.07% in assay [9]; 5% in assay [10]; -5.51% in assay [11].
Turning to `O=C(NCC1CC1)N1CCN(Cc2ccc3c(c2)OCCO3)CC1`, the Percent Effect in [1] is -2.95%; in assay [2], 5.26%; in assay [3], 1.09%; in [4], 12.6%; in assay [5] it was 3.08%; in assay [6], 1.08%. The Percent Effect in assay [7] amounted to 4.99%; in [8] it was 20%; in [9] it was 3.45%; in assay [10], 13.6%; in [11], 0.382%.
Regarding `O=C(NCC1CC1)C1CN(C(=O)c2cccs2)CC12CCOCC2` (stereo unspecified), the Percent Effect is -8.31% in [1]; 16% in assay [2]; 2.41% in [3]; 3.43% in assay [4]; 0.579% in assay [5]; -52.5% in assay [6]. Also, the Percent Effect in [7] is 4.62%; in assay [8] it was -9.4%; in assay [9], 5.21%; in assay [10] it was -47.5%; in assay [11] it was -5.08%.
On to `CC(C)c1nc(C2CCCN(C(=O)c3ccc4nccn4c3)C2)no1` (stereo unspecified), for which the Percent Effect in assay [1] is -2.08%; in assay [2] it was 10.4%; in [3], 2.88%; in assay [4] it was 12.4%; in assay [5], -1.47%; in assay [6], 1.47%. In addition, the Percent Effect in [7] is 3.15%; in assay [8], -11.3%; in assay [9], 1.91%; in assay [10], 7.06%; in [11], -11.9%.
Turning to `CCS(=O)(=O)N(C)C1CCN(C(=O)c2cccc(Cl)c2)CC1`, the Percent Effect in [1] is -3.98%; in assay [2], 16.2%; in assay [3] it was -9.5%; in assay [4], 1.05%; in assay [5] it was 4.3%; in assay [6] it was 11.2%. In addition, the Percent Effect in assay [7] is 9.38%; in [8] it was -0.31%; in [9], 6.93%; in assay [10], 11%; in assay [11] it was -6.5%.
On to `O=C(CCn1ccccc1=O)Nc1ccc(I)cc1`, for which the Percent Effect in assay [1] was -2.63%; in assay [2], 2.7%; in assay [3], -7.9%; in assay [4], 21.2%; in assay [5], 0.684%; in assay [6], -0.248%. The Percent Effect stood at 16.6% in assay [7]; 5.89% in [8]; 1.07% in [9]; 6.17% in [10]; 6.86% in [11].
For `O=C(CCc1cccnc1)N1CCCC(n2cncn2)C1` (stereo unspecified), the Percent Effect in [1] is -2.09%; in assay [2], 0%; in [3], 4.67%; in assay [4], 4.06%; in [5], 2.74%; in [6], 0.76%. In addition, the Percent Effect in assay [7] is -1.23%; in assay [8] it was -1.71%; in assay [9], 2.46%; in assay [10], -1.27%; in [11], -1.28%.
